# Results taken from article PMC12350791.
# Legend:
# Test in all cases: cross-linking mass spectrometry
# Conditions in all cases: DSBSO, in cells or nuclear extract, not told apart
# LARS1 = LARS1 (UniProt Q9P2J5)
# LDHB = LDHB (UniProt P07195)
# LSM4 = LSM4 (UniProt Q9Y4Z0)
# MAD1L1 = MAD1L1 (UniProt Q9Y6D9)
# MAP1B = MAP1B (UniProt P46821)
# MAPK14 = MAPK14 (UniProt Q16539)
# MARS1 = MARS1 (UniProt P56192)
# MBOAT7 = MBOAT7 (UniProt Q96N66)
# MCM2 = MCM2 (UniProt P49736)
# MCM6 = MCM6 (UniProt Q14566)
# MCM7 = MCM7 (UniProt P33993)
# MED4 = MED4 (UniProt Q9NPJ6)
# MYDGF = MYDGF (UniProt Q969H8)
# MYH9 = MYH9 (UniProt P35579)
# MYO9B = MYO9B (UniProt Q13459)
# NAP1L4 = NAP1L4 (UniProt Q99733)
# NCAPD2 = NCAPD2 (UniProt Q15021)
# NCBP1 = NCBP1 (UniProt Q09161)
# NDUFA5 = NDUFA5 (UniProt Q16718)
# NDUFA6 = NDUFA6 (UniProt P56556)
# NDUFAF4 = NDUFAF4 (UniProt Q9P032)
# NDUFS2 = NDUFS2 (UniProt O75306)
# NIP7 = NIP7 (UniProt Q9Y221)
# NMI = NMI (UniProt Q13287)
# NOC4L = NOC4L (UniProt Q9BVI4)
# NOL7 = NOL7 (UniProt Q9UMY1)
# NPM1 = NPM1 (UniProt P06748)
# NUDT5 = NUDT5 (UniProt Q9UKK9)
# NUP160 = NUP160 (UniProt Q12769)
# RAE1 = RAE1 (UniProt P78406)
# NUP50 = NUP50 (UniProt Q9UKX7)
# NUP62 = NUP62 (UniProt P37198)
# NUP85 = NUP85 (UniProt Q9BW27)
# NUP88 = NUP88 (UniProt Q99567)
# OSBPL11 = OSBPL11 (UniProt Q9BXB4)
# PAFAH1B2 = PAFAH1B2 (UniProt P68402)
# PAM16 = PAM16 (UniProt Q9Y3D7)
# PAXBP1 = PAXBP1 (UniProt Q9Y5B6)
# PDE4DIP = PDE4DIP (UniProt Q5VU43)
# PELP1 = PELP1 (UniProt Q8IZL8)
# PFKP = PFKP (UniProt Q01813)
# PHC2 = PHC2 (UniProt Q8IXK0)
# PNN = PNN (UniProt Q9H307)
# PNO1 = PNO1 (UniProt Q9NRX1)
# RPL23A = RPL23A (UniProt P62750)
# PRPF31 = PRPF31 (UniProt Q8WWY3)
# PSME2 = PSME2 (UniProt Q9UL46)
# PUF60 = PUF60 (UniProt Q9UHX1)
# RAD50 = RAD50 (UniProt Q92878)
# RAN = RAN (UniProt P62826)
# RNF20 = RNF20 (UniProt Q5VTR2)
# RPF1 = RPF1 (UniProt Q9H9Y2)
# RPLP2 = RPLP2 (UniProt P05387)
# RREB1 = RREB1 (UniProt Q92766)
# SIN3A = SIN3A (UniProt Q96ST3)
# RSL24D1 = RSL24D1 (UniProt Q9UHA3)
# RTCB = RTCB (UniProt Q9Y3I0)
# RUVBL2 = RUVBL2 (UniProt Q9Y230)
# RWDD1 = RWDD1 (UniProt Q9H446)
# SDHA = SDHA (UniProt P31040)
# SEH1L = SEH1L (UniProt Q96EE3)
# SEPTIN11 = SEPTIN11 (UniProt Q9NVA2)
# SEPTIN2 = SEPTIN2 (UniProt Q15019)
# SERBP1 = SERBP1 (UniProt Q8NC51)
# Chain of NDUFS7, O75251 (O75251 whole entry): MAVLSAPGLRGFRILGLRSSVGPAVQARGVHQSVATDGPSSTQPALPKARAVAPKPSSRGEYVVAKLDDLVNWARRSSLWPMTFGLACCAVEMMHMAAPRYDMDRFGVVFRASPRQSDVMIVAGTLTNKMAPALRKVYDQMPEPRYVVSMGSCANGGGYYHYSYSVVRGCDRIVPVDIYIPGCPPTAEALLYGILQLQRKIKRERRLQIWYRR
# Chain of RPF1 (Q9H9Y2 whole entry): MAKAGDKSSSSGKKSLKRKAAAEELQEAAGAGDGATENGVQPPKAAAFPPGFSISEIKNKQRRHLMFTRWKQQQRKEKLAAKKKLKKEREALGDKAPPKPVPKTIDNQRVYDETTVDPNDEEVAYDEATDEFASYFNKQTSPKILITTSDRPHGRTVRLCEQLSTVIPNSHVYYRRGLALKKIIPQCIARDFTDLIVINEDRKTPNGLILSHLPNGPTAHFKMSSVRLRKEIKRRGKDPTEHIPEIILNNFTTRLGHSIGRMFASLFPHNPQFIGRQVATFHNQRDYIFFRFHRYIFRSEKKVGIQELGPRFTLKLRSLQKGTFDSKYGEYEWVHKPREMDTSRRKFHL
# Chain of LSM4 (Q9Y4Z0 whole entry): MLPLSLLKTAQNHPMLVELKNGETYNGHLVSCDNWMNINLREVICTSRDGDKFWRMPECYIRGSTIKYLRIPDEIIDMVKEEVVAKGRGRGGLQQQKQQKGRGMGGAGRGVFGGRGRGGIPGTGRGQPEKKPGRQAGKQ
# Chain of NUP98, P52948 (P52948 whole entry): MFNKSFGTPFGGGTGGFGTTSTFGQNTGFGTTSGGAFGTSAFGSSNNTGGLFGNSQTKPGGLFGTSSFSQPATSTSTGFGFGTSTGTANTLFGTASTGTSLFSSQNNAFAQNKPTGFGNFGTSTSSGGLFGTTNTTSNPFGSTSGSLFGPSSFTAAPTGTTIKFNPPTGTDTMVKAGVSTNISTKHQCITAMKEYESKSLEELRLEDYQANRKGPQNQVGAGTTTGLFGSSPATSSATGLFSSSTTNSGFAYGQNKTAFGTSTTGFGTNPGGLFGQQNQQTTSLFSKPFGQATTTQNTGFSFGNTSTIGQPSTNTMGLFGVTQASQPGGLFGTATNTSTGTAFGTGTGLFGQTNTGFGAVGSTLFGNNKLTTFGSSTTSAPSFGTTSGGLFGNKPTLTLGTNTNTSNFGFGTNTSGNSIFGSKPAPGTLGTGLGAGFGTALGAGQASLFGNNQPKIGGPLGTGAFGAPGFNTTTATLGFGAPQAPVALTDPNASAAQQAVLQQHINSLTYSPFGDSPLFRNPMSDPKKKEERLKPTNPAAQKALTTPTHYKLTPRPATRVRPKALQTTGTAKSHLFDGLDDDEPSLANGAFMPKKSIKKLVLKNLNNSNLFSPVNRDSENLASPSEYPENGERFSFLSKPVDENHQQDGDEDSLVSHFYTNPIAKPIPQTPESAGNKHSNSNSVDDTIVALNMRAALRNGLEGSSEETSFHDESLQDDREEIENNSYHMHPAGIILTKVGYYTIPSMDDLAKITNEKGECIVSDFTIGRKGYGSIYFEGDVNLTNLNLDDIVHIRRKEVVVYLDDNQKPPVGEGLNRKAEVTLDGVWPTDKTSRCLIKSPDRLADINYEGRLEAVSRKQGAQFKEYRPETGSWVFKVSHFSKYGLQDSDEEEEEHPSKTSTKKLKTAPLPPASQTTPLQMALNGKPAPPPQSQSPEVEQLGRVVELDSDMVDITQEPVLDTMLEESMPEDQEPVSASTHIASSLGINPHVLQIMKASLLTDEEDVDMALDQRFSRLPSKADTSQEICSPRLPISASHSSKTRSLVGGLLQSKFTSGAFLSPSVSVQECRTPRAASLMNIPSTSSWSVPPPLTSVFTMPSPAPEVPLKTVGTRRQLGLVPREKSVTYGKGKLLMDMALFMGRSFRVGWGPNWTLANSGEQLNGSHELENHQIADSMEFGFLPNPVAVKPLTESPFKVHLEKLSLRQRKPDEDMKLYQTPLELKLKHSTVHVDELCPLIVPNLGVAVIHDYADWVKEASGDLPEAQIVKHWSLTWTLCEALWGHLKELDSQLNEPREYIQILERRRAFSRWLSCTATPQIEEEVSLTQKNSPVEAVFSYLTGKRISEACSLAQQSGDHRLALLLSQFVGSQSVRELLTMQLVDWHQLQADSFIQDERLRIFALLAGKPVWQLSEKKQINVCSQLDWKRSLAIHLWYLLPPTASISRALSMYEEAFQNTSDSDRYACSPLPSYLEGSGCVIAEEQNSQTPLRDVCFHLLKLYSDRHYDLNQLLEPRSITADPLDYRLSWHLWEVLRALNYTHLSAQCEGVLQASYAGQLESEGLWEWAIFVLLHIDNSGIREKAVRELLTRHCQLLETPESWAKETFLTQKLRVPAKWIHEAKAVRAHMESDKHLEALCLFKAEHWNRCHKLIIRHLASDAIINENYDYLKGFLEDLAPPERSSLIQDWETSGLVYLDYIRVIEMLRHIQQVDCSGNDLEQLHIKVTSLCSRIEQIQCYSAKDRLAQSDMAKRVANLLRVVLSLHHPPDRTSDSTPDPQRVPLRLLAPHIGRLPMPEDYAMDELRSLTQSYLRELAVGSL
# Chain of RAD50 (Q92878 whole entry): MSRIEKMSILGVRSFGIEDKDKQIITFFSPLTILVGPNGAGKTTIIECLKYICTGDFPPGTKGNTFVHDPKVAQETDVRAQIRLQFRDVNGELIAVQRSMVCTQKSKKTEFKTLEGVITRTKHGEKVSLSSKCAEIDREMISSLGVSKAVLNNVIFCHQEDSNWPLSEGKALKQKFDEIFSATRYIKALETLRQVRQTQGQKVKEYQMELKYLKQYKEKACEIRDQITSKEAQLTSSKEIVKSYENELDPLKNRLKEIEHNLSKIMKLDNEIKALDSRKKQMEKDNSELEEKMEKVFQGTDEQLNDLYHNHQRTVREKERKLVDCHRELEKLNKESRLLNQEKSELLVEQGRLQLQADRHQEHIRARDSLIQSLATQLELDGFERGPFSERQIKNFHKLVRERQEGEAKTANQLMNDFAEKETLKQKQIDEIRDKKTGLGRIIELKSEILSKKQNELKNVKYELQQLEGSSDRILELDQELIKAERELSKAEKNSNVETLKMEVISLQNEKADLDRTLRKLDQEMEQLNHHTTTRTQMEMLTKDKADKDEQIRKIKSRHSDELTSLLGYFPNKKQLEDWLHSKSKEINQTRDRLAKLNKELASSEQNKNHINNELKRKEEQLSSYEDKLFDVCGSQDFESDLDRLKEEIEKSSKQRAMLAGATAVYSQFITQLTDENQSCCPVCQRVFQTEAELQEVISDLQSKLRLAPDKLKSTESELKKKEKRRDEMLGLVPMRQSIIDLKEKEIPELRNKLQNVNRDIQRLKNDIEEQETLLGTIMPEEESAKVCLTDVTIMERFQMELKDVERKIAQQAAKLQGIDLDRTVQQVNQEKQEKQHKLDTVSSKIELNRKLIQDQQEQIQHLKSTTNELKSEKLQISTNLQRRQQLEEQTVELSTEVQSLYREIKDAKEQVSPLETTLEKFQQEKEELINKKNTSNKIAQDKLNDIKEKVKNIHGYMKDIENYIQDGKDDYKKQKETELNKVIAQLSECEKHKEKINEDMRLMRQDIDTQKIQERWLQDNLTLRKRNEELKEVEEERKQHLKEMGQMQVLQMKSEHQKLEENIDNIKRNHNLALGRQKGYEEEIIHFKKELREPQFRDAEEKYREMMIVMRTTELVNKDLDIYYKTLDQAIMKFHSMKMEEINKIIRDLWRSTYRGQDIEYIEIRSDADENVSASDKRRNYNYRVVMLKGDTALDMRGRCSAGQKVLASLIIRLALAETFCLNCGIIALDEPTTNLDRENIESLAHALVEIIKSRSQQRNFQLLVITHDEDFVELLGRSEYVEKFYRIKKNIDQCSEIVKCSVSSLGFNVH
# Chain of HDAC1, Q13547 (Q13547 whole entry): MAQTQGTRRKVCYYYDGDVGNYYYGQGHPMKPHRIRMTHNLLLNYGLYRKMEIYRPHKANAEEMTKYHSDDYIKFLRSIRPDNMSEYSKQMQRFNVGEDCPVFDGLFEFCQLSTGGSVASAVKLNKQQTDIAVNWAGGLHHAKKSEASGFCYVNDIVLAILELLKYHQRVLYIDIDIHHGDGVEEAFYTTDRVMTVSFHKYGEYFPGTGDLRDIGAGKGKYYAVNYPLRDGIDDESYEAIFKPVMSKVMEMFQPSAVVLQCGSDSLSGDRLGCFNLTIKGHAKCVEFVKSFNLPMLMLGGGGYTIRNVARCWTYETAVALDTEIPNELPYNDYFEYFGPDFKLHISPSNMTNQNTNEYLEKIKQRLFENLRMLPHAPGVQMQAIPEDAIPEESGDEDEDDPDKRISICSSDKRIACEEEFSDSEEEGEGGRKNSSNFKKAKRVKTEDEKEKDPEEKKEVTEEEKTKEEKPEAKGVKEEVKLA
# Chain of ACTR1B, P42025 (P42025 whole entry): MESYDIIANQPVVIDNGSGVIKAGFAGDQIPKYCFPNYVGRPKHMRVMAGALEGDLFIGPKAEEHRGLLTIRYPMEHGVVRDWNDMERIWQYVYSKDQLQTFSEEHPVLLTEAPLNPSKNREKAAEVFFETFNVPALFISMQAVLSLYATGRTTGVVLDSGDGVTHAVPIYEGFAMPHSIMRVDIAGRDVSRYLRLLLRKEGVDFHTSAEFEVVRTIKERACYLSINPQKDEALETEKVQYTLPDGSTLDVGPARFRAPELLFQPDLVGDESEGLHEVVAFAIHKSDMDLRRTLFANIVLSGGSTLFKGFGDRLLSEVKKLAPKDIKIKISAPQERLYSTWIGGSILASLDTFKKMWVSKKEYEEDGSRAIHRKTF
# Chain of EEF1E1, O43324 (O43324 whole entry): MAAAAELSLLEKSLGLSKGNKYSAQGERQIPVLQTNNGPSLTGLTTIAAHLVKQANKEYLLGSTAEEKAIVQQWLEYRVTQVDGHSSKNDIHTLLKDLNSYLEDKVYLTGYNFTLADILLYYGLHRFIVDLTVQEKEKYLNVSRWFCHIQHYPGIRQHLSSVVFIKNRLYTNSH
# Chain of RPLP1, P05386 (P05386 whole entry): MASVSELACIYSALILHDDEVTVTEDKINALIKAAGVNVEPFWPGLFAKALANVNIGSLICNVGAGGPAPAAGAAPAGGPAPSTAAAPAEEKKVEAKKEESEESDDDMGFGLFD
substance,measurement,setting,value
"TMF1, P82094",cross-linked residues,LARS1,K512 - K491
"LDHA, P00338",cross-linked residues,LDHB,K14 - K156
"PATL1, Q86TB9",cross-linked residues,LSM4,K398 - K80
"LSM7, Q9UK45",cross-linked residues,LSM4,K8 - K80
"MAD2L1, Q13257",cross-linked residues,MAD1L1,K122 - K666
"H1-5, P16401",cross-linked residues,MAP1B,K161 - K2291
"MAPKAPK2, P49137",cross-linked residues,MAPK14,K307 - K233
"EEF1E1, O43324",cross-linked residues,MARS1,K21 - K663
"COX6B1, P14854",cross-linked residues,MBOAT7,K47 - K468
"MCM4, P33991",cross-linked residues,MCM2,K819 - K807
"MCM2, P49736",cross-linked residues,MCM6,K591 - K517
"MCM7, P33993",cross-linked residues,MCM6,K75 - K197
"MCM3, P25205",cross-linked residues,MCM7,K435 - K236
"MED1, Q15648",cross-linked residues,MED4,K70 - K81
"PRKCSH, P14314",cross-linked residues,MYDGF,K436 - K161
"TPR, P12270",cross-linked residues,MYH9,K854 - K1614
"H1-2, P16403",cross-linked residues,MYO9B,K140 - K1390
"NAP1L1, P55209",cross-linked residues,NAP1L4,K87 - K105
"SMC2, O95347",cross-linked residues,NCAPD2,K1014 - K78
"NCBP2, P52298",cross-linked residues,NCBP1,K68 - K607
"NDUFA10, O95299",cross-linked residues,NDUFA5,K80 - K30
"NDUFS4, O43181",cross-linked residues,NDUFA6,K73 - K116
"NDUFS7, O75251",cross-linked residues,NDUFAF4,K55 - K107
same,cross-linked residues,NDUFS2,K136 - K78
"NOP2, P46087",cross-linked residues,NIP7,K423 - K72
"IFI35, P80217",cross-linked residues,NMI,K47 - K254
"NOP14, P78316",cross-linked residues,NOC4L,K535 - K342
"UTP15, Q8TED0",cross-linked residues,NOL7,K416 - K210
"NPM3, O75607",cross-linked residues,NPM1,K125 - K27
"PYCR2, Q96C36",cross-linked residues,NUDT5,K47 - K210
"NUP98, P52948",cross-linked residues,NUP160,K1749 - K1096
same,cross-linked residues,RAE1,K175 - K252
"CSE1L, P55060",cross-linked residues,NUP50,K726 - K62
"NUP214, P35658",cross-linked residues,NUP62,K755 - K371
"SEH1L, Q96EE3",cross-linked residues,NUP85,K314 - K59
"NUP62, P37198",cross-linked residues,NUP88,K415 - K642
"PPA1, Q15181",cross-linked residues,OSBPL11,K238 - K660
"PAFAH1B1, P43034",cross-linked residues,PAFAH1B2,K147 - K145
"DNAJC19, Q96DA6",cross-linked residues,PAM16,K93 - K82
"TFIP11, Q9UBB9",cross-linked residues,PAXBP1,K267 - K682
"IMMT, Q16891",cross-linked residues,PDE4DIP,K343 - K1022
"NOL9, Q5SY16",cross-linked residues,PELP1,K670 - K216
"PFKM, P08237",cross-linked residues,PFKP,K476 - K736
"RING1, Q06587",cross-linked residues,PHC2,K297 - K598
"SAP18, O00422",cross-linked residues,PNN,K74 - K109
"NPM1, P06748",cross-linked residues,PNO1,K267 - K77
same,cross-linked residues,RPL23A,K141 - K30
"SNU13, P55769",cross-linked residues,PRPF31,K86 - K315
"PSME1, Q06323",cross-linked residues,PSME2,K190 - K180
"SRSF11, Q05519",cross-linked residues,PUF60,K58 - K69
"MRE11, P49959",cross-linked residues,RAD50,K393 - K1190
"ACTR1B, P42025",cross-linked residues,RAD50,K324 - K651
"XPO1, O14980",cross-linked residues,RAN,K426 - K159
"RNF40, O75150",cross-linked residues,RNF20,K862 - K834
"MAK16, Q9BXY0",cross-linked residues,RPF1,K164 - K302
"WDR74, Q6RFH5",cross-linked residues,RPF1,K151 - K182
"RPLP1, P05386",cross-linked residues,RPLP2,K33 - K25
"HDAC1, Q13547",cross-linked residues,RREB1,K74 - K259
same,cross-linked residues,SIN3A,K220 - K552
"GTPBP4, Q9BZE4",cross-linked residues,RSL24D1,K448 - K88
"RTRAF, Q9Y224",cross-linked residues,RTCB,K185 - K492
"HAUS3, Q68CZ6",cross-linked residues,RUVBL2,K595 - K177
"DRG2, P55039",cross-linked residues,RWDD1,K311 - K166
"SDHB, P21912",cross-linked residues,SDHA,K167 - K167
"NUP43, Q8NFH3",cross-linked residues,SEH1L,K161 - K96
"SEPTIN2, Q15019",cross-linked residues,SEPTIN11,K249 - K190
"SEPTIN6, Q14141",cross-linked residues,SEPTIN2,K191 - K249
"RPS12, P25398",cross-linked residues,SERBP1,K116 - K299
